Records with an inconclusive call do not appear. Where a call stands in place of a potency, no number is given. Active and inactive are the calls of the source. Calls come from the whole dose curve; as a rule, active = well fitted curve in the direction sought with a large enough effect; inconclusive = small, poorly fitted or top-dose-only effect, or another doubt; inactive = no such curve, though single readings can be large; an effect the other way counts as inactive or inconclusive.

The first test has as its target Aldehyde dehydrogenase, mitochondrial (Homo sapiens) (UniProt P05091). Nature of the test: qHTS for Inhibitors of the Aldehyde Dehydrogenase Family (ALDH2) Primary screen (AID 2061308). Note: nearly all actives have a fitted effect of over 55% in size. The following applies: ALDH2 enzyme inhibition qHTS, 1536-well; series mostly up to 56 µM.
As to `O=C(Cn1nc(-c2ccc(OC(F)(F)F)cc2)ccc1=O)NCCc1ccccc1`, the Potency entry was “inactive”.
Still for that read-out and setting: the entry for `Cc1ccc(OCCn2c(CCNC(=O)c3c(F)cccc3F)nc3ccccc32)cc1` is “inactive”; for `CCN1CCCC1Cn1c(-c2ccccc2)nc2c(NCCOC)nc(C)nc21` (stereo not given) it is “inactive”.
On the same count and under the same terms, the entry for `Cc1cccc(-n2cnc3cc(C(=O)N4CCCC(C(F)(F)F)C4)ccc32)c1` (stereo not given) is “inactive”; for `CC(=O)Nc1sc2c(c1C(O)c1nc3ccccc3s1)CCN(C(C)C)C2` (stereo not given) it is “inactive”.
Same read-out and setting: next, `Cc1cc(NC(=O)Nc2nnc(C3CCCCC3)s2)ccc1F`: “inactive”; `CC1(C)CCC(C)(C)c2cc([S+](=O)([O-])N3CCN([S+](=O)([O-])c4c(F)cccc4F)CC3)ccc21`: “inactive”; `N#Cc1ccccc1-c1csc(N2CCC(C(N)=O)CC2)n1`: “inactive”.
Consider `CN1C(=O)NC(c2ccccc2Cl)C2=C1CCCC2=O` (stereo not given), for which the Potency result is “inactive”.
Same read-out and setting: next, `O=C(O)c1ccc(O)c2ncc(NC3CCNCC3)cc12`: “inactive”; `Cc1cc(C)nc(NC(=S)N2CCN(c3ccc(C(F)(F)F)cc3[N+](=O)[O-])CC2)c1`: “inactive”; `COc1ccc(C(F)(F)F)cc1NC(=O)C(OC(=O)CNC(=O)c1ccccc1)c1ccccc1` (stereo not given): “inactive”.
On the same count and under the same terms, the entry for `CCC1CCCN(C(=O)CC(c2ccc3c(c2)OCO3)c2c(O)cc(OC)cc2OC)C1` (stereo not given) is “inactive”.
Still for that read-out and setting: the entry for `O=c1c2ccccc2nc2sc(NCc3ccc(Cc4ccccc4)cc3)nn12` is “inactive”; for `O=C(OCC#CCSc1nnc(-c2cccc3ncccc23)o1)c1ccc(F)cc1` it is “inactive”.
With `Cc1ccc(-c2csc(N3CCC(C(N)=O)CC3)n2)cc1`, the Potency entry is “inactive”.
Still for that read-out and setting: the entry for `C=CCNc1oc(-c2cccc(Br)c2)nc1C#N` is “inactive”; for `O=S(=O)(Nc1ccc2ccccc2c1)c1ccc(NCc2ccc(Br)cc2O)cc1` it is “inactive”.
Same read-out and setting: the entry for `Cc1cccc(C(=O)N2CCc3cc(-c4nc(NC(=O)Cc5ccc6c(c5)OCO6)sc4C)ccc32)c1` is “inactive”; for `COc1nccc(-c2nc(Nc3ccc(F)c(F)c3)c3ccccc3n2)c1Cl` it is “inactive”; for `CC(C)(C)Cc1nnc(NC(=O)CSc2ccccc2)s1` it is “inactive”.
As for `COc1ccccc1-c1nc2ccccc2s1`, the Potency entry is “inactive”.
On the same count and under the same terms, the entry for `Nc1cc(-c2nc(Nc3ccc(F)c(F)c3)c3ccccc3n2)ccn1` is “inactive”; for `CC(=O)Nc1cccc(S(=O)(=O)Nc2ccc(C)c(C)c2)c1` it is “inactive”.
As for `COc1ccc(NC(=O)CN2C(=O)N/C(=C\c3cccn3-c3ccc(C(=O)NC#N)cc3)C2=O)cc1`, the Potency result was “inactive”.

For the next test, the target named is Retinaldehyde dehydrogenase 3 (Homo sapiens) (UniProt P47895). Nature of the test: qHTS for Inhibitors of the Aldehyde Dehydrogenase Family (ALDH1A3) Primary screen (AID 2061315). The conditions noted are these: ALDH inhibition qHTS; series mostly up to 56 µM. (Quantitative high-throughput screening tests each substance at several concentrations.)
Take `N#Cc1nc(-c2cccc3ccccc23)oc1NC1CNC1`: the Potency entry was “inactive”.
In the case of `O=C(Cc1ccc(Cl)c(Cl)c1)Nc1ccc([S+](=O)([O-])Nc2ccc([N+](=O)[O-])cc2)cc1`, the Potency entry is “inactive”.
Same read-out and setting: next, `CCOc1ccc(CCNC(=O)c2cc3sccc3n2Cc2ccc(Cl)c(F)c2)cc1OCC`: “inactive”; `Cc1cc2c(s1)c1cnn(Cc3ccc(F)c(C)c3)c(=O)c1n2C`: “inactive”.
Still for that read-out and setting: the entry for `Cc1ccc(C(=O)NCC(=O)OC(C(=O)Nc2cc(C(F)(F)F)ccc2Cl)c2ccccc2)cc1` (stereo not given) is “inactive”.
Still for that read-out and setting: the entry for `O=[S+]([O-])(c1ccc(OC(F)(F)F)cc1)N1CCN([S+](=O)([O-])c2ccc3c(c2)OCCO3)CC1` is “inactive”; for `Cc1ccnc(NC(=S)NC2CCCN(c3cccc(C(F)(F)F)c3)C2)c1` (stereo not given) it is “inactive”; for `COc1ccc(CC(=O)Nc2ccc(S(=O)(=O)Nc3cc(C)on3)cc2)cc1C` it is “inactive”.
For the compound `Fc1cc(Nc2nc(-c3ccncc3)nc3ccccc23)ccc1-c1cccc(OC(F)F)c1`, the Potency entry is “inactive”.
Consider `OC[C@H]1O[C@@H](O[C@H]2[C@H](OCCc3ccccc3)O[C@H](CO)[C@@H](O)[C@@H]2O)[C@H](O)[C@@H](O)[C@@H]1O`, for which the Potency entry is “inactive”.
The same measure, in the same setting: the entry for `Fc1ccccc1-c1ccc(Nc2nc(-c3ccncc3)nc3ccccc23)cc1F` is “inactive”; for `COc1ccc(NC(=O)C(OC(=O)CNC(=O)c2ccccc2)c2ccccc2)cc1Cl` (stereo not given) it is “inactive”.
On the same count and under the same terms, the entry for `COC(=O)c1ccccc1S(=O)(=O)Nc1ccc(OC)cc1` is “inactive”; for `O=C(COC(=O)CNC(=O)C1CCCCC1)Nc1ccccc1Cl` it is “inactive”.
The same measure, in the same setting: the entry for `CC(=O)Nc1sc2c(c1-c1ccc3[nH]ccc3c1)CCNC2` is “inactive”; for `O=C(Cn1nc(-c2ccc(OC(F)(F)F)cc2)ccc1=O)NCCc1ccccc1` it is “inactive”; for `Cc1ccc(OCCn2c(CCNC(=O)c3c(F)cccc3F)nc3ccccc32)cc1` it is “inactive”.
With `CCN1CCCC1Cn1c(-c2ccccc2)nc2c(NCCOC)nc(C)nc21` (stereo not given), the Potency result is “inactive”.
Still for that read-out and setting: the entry for `Cc1cccc(-n2cnc3cc(C(=O)N4CCCC(C(F)(F)F)C4)ccc32)c1` (stereo not given) is “inactive”; for `CC(=O)Nc1sc2c(c1C(O)c1nc3ccccc3s1)CCN(C(C)C)C2` (stereo not given) it is “inactive”; for `Cc1cc(NC(=O)Nc2nnc(C3CCCCC3)s2)ccc1F` it is “inactive”.
Take `CC1(C)CCC(C)(C)c2cc([S+](=O)([O-])N3CCN([S+](=O)([O-])c4c(F)cccc4F)CC3)ccc21`: the Potency entry was “inactive”.
For `N#Cc1ccccc1-c1csc(N2CCC(C(N)=O)CC2)n1`, the Potency entry was “inactive”.
For `CN1C(=O)NC(c2ccccc2Cl)C2=C1CCCC2=O` (stereo not given), the Potency entry is “inactive”.
The same measure, in the same setting: next, `O=C(O)c1ccc(O)c2ncc(NC3CCNCC3)cc12`: “inactive”; `Cc1cc(C)nc(NC(=S)N2CCN(c3ccc(C(F)(F)F)cc3[N+](=O)[O-])CC2)c1`: “inactive”.
Consider `COc1ccc(C(F)(F)F)cc1NC(=O)C(OC(=O)CNC(=O)c1ccccc1)c1ccccc1` (stereo not given), for which the Potency entry was “inactive”.
Still for that read-out and setting: the entry for `CCC1CCCN(C(=O)CC(c2ccc3c(c2)OCO3)c2c(O)cc(OC)cc2OC)C1` (stereo not given) is “inactive”.
Still for that read-out and setting: next, `O=c1c2ccccc2nc2sc(NCc3ccc(Cc4ccccc4)cc3)nn12`: “inactive”.
On the same count and under the same terms, the entry for `O=C(OCC#CCSc1nnc(-c2cccc3ncccc23)o1)c1ccc(F)cc1` is “inactive”; for `Cc1ccc(-c2csc(N3CCC(C(N)=O)CC3)n2)cc1` it is “inactive”.
With `C=CCNc1oc(-c2cccc(Br)c2)nc1C#N`, the Potency result was “inactive”.
Same read-out and setting: the entry for `O=S(=O)(Nc1ccc2ccccc2c1)c1ccc(NCc2ccc(Br)cc2O)cc1` is “inactive”; for `Cc1cccc(C(=O)N2CCc3cc(-c4nc(NC(=O)Cc5ccc6c(c5)OCO6)sc4C)ccc32)c1` it is “inactive”; for `COc1nccc(-c2nc(Nc3ccc(F)c(F)c3)c3ccccc3n2)c1Cl` it is “inactive”.
Take `CC(C)(C)Cc1nnc(NC(=O)CSc2ccccc2)s1`: the Potency entry is “inactive”.
The same measure, in the same setting: the entry for `COc1ccccc1-c1nc2ccccc2s1` is “inactive”; for `Nc1cc(-c2nc(Nc3ccc(F)c(F)c3)c3ccccc3n2)ccn1` it is “inactive”; for `CC(=O)Nc1cccc(S(=O)(=O)Nc2ccc(C)c(C)c2)c1` it is “inactive”.
For `COc1ccc(NC(=O)CN2C(=O)N/C(=C\c3cccn3-c3ccc(C(=O)NC#N)cc3)C2=O)cc1`, the Potency entry was “inactive”.

For the origin of these results see PubChem BioAssay (NCATS).
